Sampled rows, rich in hits. Any-hit rate of the full collection: about 21%.
RORgamma inh: inhibitors of mouse ROR gamma transcriptional activity | AID 2551 | 310,000 compounds, 5.4% hits | Drosophila S2 Gal4-RORgamma UAS-luciferase reporter, 20 h | Potency, µM (titrated, usually from 53.6 µM), without a hit: at the highest dose activity change, negative = inhibition, actives largely listed as inhibitors; note: potency is the fitted concentration of half-maximal effect; nearly all actives have a fitted effect of over 60% in size
Target sequence (P51450 whole entry, looked up, the tested form may be a part): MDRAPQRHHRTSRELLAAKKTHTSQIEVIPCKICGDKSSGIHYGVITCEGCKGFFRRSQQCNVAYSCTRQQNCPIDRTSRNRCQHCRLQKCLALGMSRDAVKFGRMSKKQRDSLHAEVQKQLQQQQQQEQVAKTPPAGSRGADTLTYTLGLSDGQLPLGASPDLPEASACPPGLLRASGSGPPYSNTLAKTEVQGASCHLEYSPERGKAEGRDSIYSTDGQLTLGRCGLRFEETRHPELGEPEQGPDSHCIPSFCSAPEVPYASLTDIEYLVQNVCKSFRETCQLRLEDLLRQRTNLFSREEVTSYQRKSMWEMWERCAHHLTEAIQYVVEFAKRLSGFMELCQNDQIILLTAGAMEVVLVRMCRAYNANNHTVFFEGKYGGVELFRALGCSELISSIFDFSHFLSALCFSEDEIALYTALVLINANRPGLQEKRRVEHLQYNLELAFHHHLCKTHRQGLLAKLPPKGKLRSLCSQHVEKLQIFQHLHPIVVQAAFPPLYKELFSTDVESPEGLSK
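Luminescence from a UAS-regulated Photinus luciferase reporter in stably transfected Drosophila Schneider cells is measured; decreased signal marks ROR gamma inhibition. Fusion expression is induced by 700 uM copper sulfate for 20 hr.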
TDP1 cell noCPT: qHTS for Inhibitors of human tyrosyl-DNA phosphodiesterase 1 (TDP1): qHTS in cells in absence of CPT. Potency, µM (highest dose often 46.2 µM), for the others: at the top dose activity change, negative = growth inhibition, hits mostly inhibitors. 420,000 compounds, 15% hits. DT40 Tdp1-/- hTDP1 cells, no CPT, ATP luminescence, 48 h; note: potency is the fitted concentration of half-maximal effect; nearly all actives have a fitted effect of over 55% in size
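Stably hTDP1-transfected Tdp1-null chicken DT40 cells were treated with library compounds minus camptothecin and grown for at least 48 hr at 37 °C, after which cellular ATP was quantified by luminescence.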
ELG1 repair inh: ELG1-dependent DNA repair inhibition. HEK293T ELG1-luciferase reporter, luminescence, 16 h; DNA damage induced by 5-fluorouridine. Potency, µM (titrated, usually from 46.1 µM), for the others: top-dose activity change, negative = inhibition, hits mostly inhibitors. 330,000 compounds, 2.3% hits. AID 504467; note: potency is the fitted concentration of half-maximal effect; nearly all actives have a fitted effect of over 55% in size
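Overnight (16 hr) co-exposure of 2,000 cells/well to 5-fluorouridine and compound at 37 °C preceded detection. Luciferase was quantified via ONE-Glo luminescence; loss of signal denotes inhibition.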
Gal4-VP16 FLuc: counter-screen for ROR gamma inhibitors: Gal4-VP16 reporter. Drosophila S2 Gal4-VP16 UAS-luciferase, luminescence, 20 h. Potency, µM (titrated, usually from 53.6 µM), for inactives: at the top dose activity, negative = inhibition, most hits filed as inhibitors. 310,000 compounds, 3.5% hits. AID 2546;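 note: Gal4-VP16 expression switched on by copper sulfate through the metallothionein promoter; potency is the fitted concentration of half-maximal effect; nearly all actives have a fitted effect of over 50% in size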
IL-1B inflam inh: inhibitors of inflammasome signaling (IL-1 beta secretion). AID 743279. activity change, % at 57.5 µM. 360,000 compounds, 4.7% hits. THP-1 LPS/ATP IL-1B secretion, AlphaLISA, 16 h; active compounds read low; in the data active = activity change below about -50%; inconclusive = mostly about -30% to -49%
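THP-1 cells pretreated 1 hr with compounds (up to 57.5 uM final), then stimulated with LPS (250 ng/mL final) plus ATP (1.25 mM final); secreted IL-1B measured by AlphaLISA after 16 hr, decreased signal indicating inhibition.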
TDP1 cell CPT: growth inhibition of DT40 Tdp1-/-;hTDP1 cells with camptothecin (screen for TDP1 inhibitors); chicken DT40 Tdp1-/-;hTDP1 cells + 20 nM CPT, ATP luminescence, 48 h; Potency, µM (titrated, usually from 46.2 µM), for inactives: at the top dose activity change, negative = growth inhibition, most hits filed as inhibitors; 420,000 compounds, 12% hits; AID 686979; note: potency is the fitted concentration of half-maximal effect; nearly all actives have a fitted effect of over 55% in size
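Chicken DT40 Tdp1-/- cells complemented with human TDP1, 400 cells/well, exposed to compounds plus 20 nM camptothecin for at least 48 h at 37 C; viability read as ATP content by CellTiter-Glo luminescence.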
* hit, by the source's call; [ ] = remark or other dose. Unless noted, calls come from the whole dose curve; as a rule, active = well fitted curve in the direction sought with a large enough effect; inconclusive = small, poorly fitted or top-dose-only effect, or another doubt; inactive = no such curve, though single readings can be large; an effect the other way counts as inactive or inconclusive. % is set by controls: 0 for no effect and ±100 for the full control effect.

Screening Cc1ccc(C(=O)N2CCN(Cc3ccc4c(c3)OCO4)CC2)c(Cl)c1 returned RORgamma inh 10.1%, TDP1 cell noCPT 16.4µM*, ELG1 repair inh -32.2%, Gal4-VP16 FLuc 3.1%, IL-1B inflam inh -59.2* and TDP1 cell CPT 8.2µM*.
For COc1cc(CCNC(=O)c2cnn3ccccc23)cc(OC)c1OC the results were RORgamma inh 18.2%, TDP1 cell noCPT inconclusive, ELG1 repair inh -29.7%, Gal4-VP16 FLuc 10.6%, IL-1B inflam inh 19.8 and TDP1 cell CPT inconclusive.
COc1ccc(CNC(=S)Nc2ccccc2-c2ccccc2)cc1 was read as RORgamma inh 2µM*, ELG1 repair inh -16.2% and Gal4-VP16 FLuc 7.08µM*.
Screening CCOC(=O)C1=C(c2ccccc2)NC(=O)NC1c1cc(Cl)c(O)c(OC)c1 (stereo not given) returned RORgamma inh inconclusive, TDP1 cell noCPT inconclusive, ELG1 repair inh -6.1%, Gal4-VP16 FLuc 2.9%, IL-1B inflam inh -1.6 and TDP1 cell CPT -21.6%.
For COc1cccc(NC(=O)CN(C)C(=O)c2cccc(S(=O)(=O)N3CC4(C)CC3CC(C)(C)C4)c2)c1 (stereo not given) the results were TDP1 cell noCPT inconclusive, ELG1 repair inh inconclusive, IL-1B inflam inh -17.8 and TDP1 cell CPT inconclusive.
For CCCCNC(=O)c1onc(CSc2ccc(F)c(F)c2)c1C(=O)O the results were RORgamma inh 13.0%, TDP1 cell noCPT -9.9%, ELG1 repair inh -8.4%, Gal4-VP16 FLuc 2.8%, IL-1B inflam inh 3.5 and TDP1 cell CPT 20.6µM*.
Cc1ncc2c(c1CNC(=O)c1cncs1)CCN(C(=O)c1csc(-c3cccs3)n1)C2 was read as TDP1 cell noCPT -14.1% and TDP1 cell CPT 4.5%[9.04 µM].
For CCn1cc(C(=O)O)c(=O)c2cc(F)c(N3CCN(C(=O)Nc4ccccc4)CC3)cc21 the results were RORgamma inh -10.2%, TDP1 cell noCPT 23.1µM*, ELG1 repair inh inconclusive, Gal4-VP16 FLuc 3.8%, IL-1B inflam inh inconclusive and TDP1 cell CPT 20.6µM*.
For O=C(CSc1nnc(-c2ccccc2)o1)c1ccc2c(c1)OCCO2 the results were RORgamma inh -2.5%[10 µM], TDP1 cell noCPT inconclusive, ELG1 repair inh inconclusive, Gal4-VP16 FLuc -2.1%, IL-1B inflam inh 20.0 and TDP1 cell CPT 16.4µM*.
CC(C)(C)Nc1nc(Cl)nc(N(C#N)CN2C(=O)c3ccccc3S2(=O)=O)n1 was read as RORgamma inh 10.2%, TDP1 cell noCPT inconclusive, ELG1 repair inh -14.9%, Gal4-VP16 FLuc 6.3%, IL-1B inflam inh -100.9* and TDP1 cell CPT inconclusive.
Cc1cnc(C=O)c2cccc([N+](=O)[O-])c12 was read as TDP1 cell noCPT 3.66µM*, IL-1B inflam inh inconclusive and TDP1 cell CPT 5.8µM*.
Screening COC(=O)CCCC(=O)N1CCCC(C(=O)c2ccc(-c3ccccc3)cc2)C1 (stereo not given) returned RORgamma inh 13.6%, TDP1 cell noCPT inconclusive, ELG1 repair inh -7.5%, Gal4-VP16 FLuc 29.7%, IL-1B inflam inh 8.8 and TDP1 cell CPT inconclusive.
For O=C(O)c1ccccc1/C=N/n1c(C2CCCCC2)n[nH]c1=S the results were RORgamma inh -17.3%, TDP1 cell noCPT -2.0%, ELG1 repair inh 0.7%, Gal4-VP16 FLuc -5.1%, IL-1B inflam inh 6.4 and TDP1 cell CPT -7.9%.
COc1cccc(NC(=O)Nc2ccc3c(c2)OCO3)c1 was read as RORgamma inh 1.5%, TDP1 cell noCPT 6.8%, ELG1 repair inh inconclusive, Gal4-VP16 FLuc 2.6%, IL-1B inflam inh -24.6 and TDP1 cell CPT 2.3%.
Cc1nc2ccccn2c1C(=O)NNC(=S)Nc1ccc(Cl)cc1 was read as RORgamma inh -40.3%, TDP1 cell noCPT 18.4µM*, ELG1 repair inh -14.2%, Gal4-VP16 FLuc inconclusive, IL-1B inflam inh 13.2 and TDP1 cell CPT inconclusive.
For COc1ccccc1/C=N/NC(=O)c1ccc(C)nc1 the results were RORgamma inh 17.3%, TDP1 cell noCPT 14.2%, ELG1 repair inh 7.5%, Gal4-VP16 FLuc -1.1%, IL-1B inflam inh 2.1 and TDP1 cell CPT 1.2%.
Screening O=c1[nH]c(C2CCCN(S(=O)(=O)c3ccc(F)cc3)C2)nc2c1nnn2Cc1ccc(F)cc1 (stereo not given) returned RORgamma inh -10.1%, TDP1 cell noCPT inconclusive, ELG1 repair inh inconclusive, Gal4-VP16 FLuc 4.3%, IL-1B inflam inh -2.1 and TDP1 cell CPT -14.2%.
`COc1cc(OC)cc(-c2noc(-c3csc([C@@H]4C[C@H](O)[C@@H](CO)O4)n3)n2)c1` gave TDP1 cell noCPT 14.6µM*, IL-1B inflam inh inconclusive and TDP1 cell CPT inconclusive.
Screening COc1ccc(OC)c(NC(=O)c2cn(C)c(=O)c3cc(OC)c(OC)cc23)c1 returned RORgamma inh 2.0%, TDP1 cell noCPT inconclusive, ELG1 repair inh 20.6µM*, Gal4-VP16 FLuc -2.2%, IL-1B inflam inh -28.5 and TDP1 cell CPT -22.4%.
For CCOC(=O)c1c(C)[nH]c(C)c1S(=O)(=O)N(C)CC(=O)Nc1cccc(C)n1 the results were RORgamma inh -4.8%, TDP1 cell noCPT 4.9%, ELG1 repair inh 0.0%, Gal4-VP16 FLuc inconclusive, IL-1B inflam inh 21.3 and TDP1 cell CPT -0.7%.
`CCOC(=O)CNc1ncnc2nc[nH]c12` gave RORgamma inh -1.5%, TDP1 cell noCPT -4.6%, ELG1 repair inh 3.7%, Gal4-VP16 FLuc -6.9%, IL-1B inflam inh 15.5 and TDP1 cell CPT -5.4%.
For CCOC(=O)C1=C(COC(=O)/C=C/c2cccc(F)c2)NC(=O)NC1C (stereo not given) the results were TDP1 cell noCPT 14.5%, ELG1 repair inh -7.0%, IL-1B inflam inh 4.4 and TDP1 cell CPT 15.2%.
Screening O=C(Oc1cccc(/C=N/NC(=O)c2ccccn2)c1)c1ccc([N+](=O)[O-])cc1 returned RORgamma inh inconclusive, TDP1 cell noCPT inconclusive, ELG1 repair inh 2.7%, Gal4-VP16 FLuc inconclusive, IL-1B inflam inh inactive and TDP1 cell CPT -18.9%.
For CC1(C)C2CCC1(CS(=O)(=O)N1CCN(c3ccc(F)cc3)CC1)C(=O)C2 (stereo not given) the results were RORgamma inh -3.7%, TDP1 cell noCPT -8.8%, ELG1 repair inh -11.1%, Gal4-VP16 FLuc -2.3%, IL-1B inflam inh 13.3 and TDP1 cell CPT -9.6%.
Screening Cc1c(C(=O)NCc2ccc(Cl)cc2)oc2ccc3c(c12)C(=O)CC(C)(C)O3 returned TDP1 cell noCPT 14.6µM* and TDP1 cell CPT inconclusive.
For O=C(Cc1c(Cl)cccc1Cl)Nc1ccncc1Cl the results were RORgamma inh -8.4%, TDP1 cell noCPT inconclusive, ELG1 repair inh 22.1%, Gal4-VP16 FLuc 1.8%, IL-1B inflam inh 22.1 and TDP1 cell CPT inconclusive.
S=C1NC[C@H](c2ccccc2)N1CCCCC1CCCCC1 was read as RORgamma inh 0.447µM*, TDP1 cell noCPT inconclusive, ELG1 repair inh 2.4%, Gal4-VP16 FLuc 3.16µM*, IL-1B inflam inh 21.5 and TDP1 cell CPT inconclusive.

From PubChem
